Compounds with a hit are over-represented: about 1.7% of the library has one in this group of screens.
MLLE-PAM2 inh = blocks PAM2 peptide binding to the PABP1 MLLE domain | GST-MLLE / FITC-PAM2 fluorescence polarization | inhibition, % at 20 µM | 0.36% of 360,000 active | AID 588489; in the data active = inhibition above about 35%, passing the limit was not always enough;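 also: plate controls were DMSO wells with GST-MLLE for no effect and wells lacking GST-MLLE protein for full effect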
Target sequence (P11940 whole entry, looked up, the tested form may be a part): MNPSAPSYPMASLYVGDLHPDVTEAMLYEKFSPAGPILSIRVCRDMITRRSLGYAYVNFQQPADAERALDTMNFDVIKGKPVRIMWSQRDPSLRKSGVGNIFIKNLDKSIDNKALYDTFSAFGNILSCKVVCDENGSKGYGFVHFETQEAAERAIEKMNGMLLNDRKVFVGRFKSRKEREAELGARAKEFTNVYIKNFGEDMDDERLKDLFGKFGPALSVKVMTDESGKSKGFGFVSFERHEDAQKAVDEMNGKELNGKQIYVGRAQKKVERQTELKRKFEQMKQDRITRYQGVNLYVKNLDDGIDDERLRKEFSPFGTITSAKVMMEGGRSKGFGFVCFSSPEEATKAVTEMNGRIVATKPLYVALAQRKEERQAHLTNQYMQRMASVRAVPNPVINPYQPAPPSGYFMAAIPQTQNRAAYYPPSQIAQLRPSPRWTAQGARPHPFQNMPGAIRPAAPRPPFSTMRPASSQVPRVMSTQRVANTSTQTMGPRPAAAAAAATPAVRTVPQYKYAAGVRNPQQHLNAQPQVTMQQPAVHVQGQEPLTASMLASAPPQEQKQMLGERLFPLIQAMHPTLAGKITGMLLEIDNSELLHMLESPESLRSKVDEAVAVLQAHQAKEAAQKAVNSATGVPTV
eIF4H FP inh = inhibitors of RNA binding by human eIF4H. AID 2012. 0.94% of 290,000 active. eIF4H fluorescence polarization binding assay. inhibition, % at 35 µM. Q15056;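 also: calls also rest on retests at 20 µM and on dose response follow-up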
eIF4E 4G PPI = blocks eIF4E binding to eIF4G | TR-FRET eIF4E-eIF4GI(517-606) binding, 2 h | P63073+Q04637 | 0.37% of 220,000 active | inhibition, % at 21.7 µM;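 active = inhibition above about 30%, limit read from the data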;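 also: 0% = full FRET control wells and 100% = background wells lacking eIF4GI fragment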
EBV gp42 inh = blocks Epstein-Barr virus glycoprotein 42 binding; Fluorescence polarization binding assay, mP read-out; inhibition, % (tested at 21.74 µM); 0.42% of 220,000 active; in the data active = inhibition above about 50%
PABP FP inh = blocks human PABP binding to poly(A) RNA; fluorescence polarization; calls only at 35 µM; 1% of 290,000 active;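 also: calls also rest on retests at 20 µM and on dose response follow-up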
* hit, by the source's call; i = inactive; ? = inconclusive; / = no result given; + = active, no number; [ ] = dose if it differs, or a comment. Unless noted, no rule for the calls is given here.

SMILES	MLLE-PAM2 inh	eIF4H FP inh	eIF4E 4G PPI	EBV gp42 inh	PABP FP inh
Cc1ccc(NC(=O)CN2CCN(C(=O)C3CC3)CC2)c(F)c1	-16	/	/	/	/
Cc1nn(CCc2nc(-c3ccco3)cs2)c2[nH]c(=O)cc(C(F)(F)F)c12	28	45*	1	-14	+
CCOc1ccc(NC(=O)CCN2C(=O)c3ccccc3C2=O)cc1	0	-3	/	/	i
O=S(=O)(c1ccc(NC(=S)N/N=C/c2c3ccccc3cc3ccccc23)cc1)N1CCOCC1	-42	11	0	63*	i
COc1ccccc1CNC(=O)CN1C(=O)NC2(CCCc3sccc32)C1=O (configuration not stated)	1	/	/	/	/
CCc1ccc(/C=C2/SC(=S)N(CCCC(=O)Nc3ccccc3C(=O)O)C2=O)cc1	9	6	/	/	i
CCc1c(C)sc(NC(=O)C2CCCCC2C(=O)O)c1C(N)=O (configuration not stated)	31	27	55*	-14	i
O=C(NCc1ccc2c(c1)OCO2)c1ccc2c(c1)OCCO2	-2	-2	69*	-21	i
O=C(O)c1ccccc1N=Nc1c(O)[nH]c2ccc([N+](=O)[O-])cc12	8	34	/	/	i
CCCCC1=CC2=C(c3ccco3)C(=O)C(C)(OC(=O)c3ccc(OC)cc3)C(=O)C2=CN1c1ccccc1 (configuration not stated)	-2	111	-1	3	+
CC(=O)N1c2ccc(S(=O)(=O)N3CCCC3C(=O)Nc3ccc(C)cc3)cc2CC1C (configuration not stated)	3	54	/	/	+
COC(=O)C1=C(C(=O)OC)SC(=C2C(=S)C(C)(C)N(C(=O)C3CC3)c3ccccc32)S1	40*	-14	11	-9	i
CC1Oc2ccccc2C=C1/C=C1/SC(N2CCOCC2)=NC1=O (configuration not stated)	9	-2	-2	-5	i
COc1cccc(NS(=O)(=O)NC(=O)c2cn(C)c3ccccc23)c1	14	-2	/	/	i
CC(=O)C(Cc1ccccc1)NC(=O)COC(=O)c1cccc(C)c1[N+](=O)[O-] (configuration not stated)	-5	/	/	/	/
CCOC(=O)C1=C(C)NC(C)=C(C(=O)OCC)C1c1ccc(O)cc1	-4	7.4*	-1	-23	+
COc1ccc(/C(O)=C2/C(=O)C(=O)N(CC3CCCO3)C2c2cccc(OC)c2)cc1 (configuration not stated)	-13	1	5	-16	i
CC(OC(=O)c1ccc2c(=O)n3c(nc2c1)CCC3)C(=O)Nc1ccc(C(N)=O)cc1 (configuration not stated)	-3	/	/	/	/
Cc1occc1-c1nnc(SCC(=O)c2ccc(Cl)cc2)n1C	-16	-1	-2	-6	i
O=C(O)CN1C(=O)/C(=C\c2cc(Br)ccc2OCc2ccc(Cl)cc2Cl)SC1=S	12	88*	/	/	+
COc1ccc(O)c(/C=N/NC(=S)Nc2cccc(S(=O)(=O)N(C)C)c2)c1	32	10	-21	3	i
CCn1c(SCc2ccc(Cl)c(Cl)c2)nnc1C(C)NC(=O)c1ccc(OC)cc1 (configuration not stated)	-1	+	9	5	+
Clc1ccc(-c2nnc3sc(-c4ccc(Br)o4)nn23)cc1	102	-1	-31	-13	i
CCCSc1nc(C)cc(C)c1S(=O)(=O)c1ccccc1C	0	-4	-1	-7	i
CC(C)S(=O)(=O)C1=NSC2=NC(=O)/C(=C\c3ccc(-c4ccccc4)o3)C(=N)N21	-25	?	2	-79	i
SMILES	MLLE-PAM2 inh	eIF4H FP inh	eIF4E 4G PPI	EBV gp42 inh	PABP FP inh
O=C(O)c1cccc(Cn2c(Cl)c(/C=N/NC(=O)c3cc4ccccc4cc3O)sc2=O)c1	-118	102*	6	-4	+
Cc1ccc(-c2nc3ncccn3c2NC2CCCCC2)o1	-27	54*	4	-12	+
Cc1c(C(=O)N2CCCCC2)c(S(=O)(=O)NCCc2ccc(S(N)(=O)=O)cc2)c(C)n1C	-17	10	/	/	i
CN(C)c1ccc(/C=C/C(=O)c2cc(Cl)ccc2O)cc1	-96	?	2	65*	?
CCN1CC=C2C(C#N)=C(N)C(C#N)(C#N)C(c3cc(Cl)ccc3Cl)C2C1 (configuration not stated)	102	?	14	73*	?
COc1ccc(C(N)=S)c(OC)c1	39*	-9	-1	-24	i
CC1CCN(c2ccccc2NC(=S)NC(=O)c2ccc(-c3cccc([N+](=O)[O-])c3)o2)CC1	42*	25	-4	-13	i
COc1ccc(SC[C@H](C)CN2CC[C@H](C(C)(C)C)CCC2=O)cc1	40*	/	/	/	/
COc1ccc([C@H]2C[C@@H](n3cc(-c4ccc(F)cc4)nn3)[C@H](O)CN2C(=O)C2CCCCC2)cc1	10	/	/	/	/
O=C1OCC2OC(O)C(O)C(O)C2OC(=O)c2cc(O)c(O)c(O)c2-c2c(O)c(O)c3oc(=O)c4c(c(O)c(O)c5oc(=O)c2c3c54)-c2c1cc(O)c(O)c2O (configuration not stated)	/	83*	34*	22	+
C[C@@H]1COC(=O)[C@@H](Cc2ccc(F)cc2)CC/C=C\C[C@@H](CC(=O)NCCO)C(=O)N1	4	/	/	/	/
Cc1nc2c(OCc3cc(Cl)cc(Cl)c3)cccn2c1N(C)C(=O)CCC1CCCC1	-2	/	/	/	/
COC(=O)c1scc2c(=O)cc(C(F)(F)F)[nH]c12	56*	48	-2	41	i
CCc1nc(NC(=O)Cc2csc(C)n2)sc1C(=O)OC	-1	-14	/	/	i
N#Cc1cnc(NCc2ccc(Cl)cc2Cl)nc1	6	-13	/	/	i
Cc1ccc(NC(=O)CSc2nc(-c3ccco3)nc3cc(=O)[nH]n23)c(Cl)c1	-4	86*	/	/	+
CN1CCN(c2ccccc2NC(=O)c2ccc(-c3cccc([N+](=O)[O-])c3)o2)CC1	3	-3	3	-11	i
O=C1c2ccccc2C(=O)N1c1nccs1	1	/	/	/	/
COc1ccc(Br)cc1/C=c1\sc2nc(-c3ccco3)nn2c1=O	19	94*	/	/	+
COc1ccc(CNC(=O)COC(=O)c2ccc(OCc3c(C)noc3C)cc2)cc1OC	-30	90*	5	-13	i
Cc1cc(C)c2nc(N3C(=O)C(O)=C(C(=O)c4ccco4)C3c3ccco3)sc2c1 (configuration not stated)	4	66*	/	/	i
CCCc1cc(=O)oc2c(CN3CCCC3)c(O)c(Cl)cc12	32	108*	/	/	+
C(=C\c1ccccc1)/CSc1ccccn1	-10	+	-1	-1	+
COC(=O)c1ccccc1NC(=O)COC(=O)/C=C/c1ccco1	-20	53*	6	-6	i
Cc1ccc(C(=O)CSc2n[nH]c(-c3ccco3)n2)cc1C	2	27	1	3	i
Brc1ccc(C2Nc3cccc4cccc(c34)N2)cc1	-5	/	/	/	/
COC(=O)c1cc(O)cc(OC)c1C(=O)c1c(O)cc(C)cc1O	6	13	-16	-25	i
c1coc(-c2cnc3ccccc3n2)c1	27	/	/	/	/
CCCCc1c(CCC)c(=N)c2ccccc2n1C	-107	2	-1	-40	+
Cc1nc(C(F)(F)F)c(C(=O)N/N=C(\N)c2cccnc2)s1	0	-3	2	-12	i
